High-throughput results: PubChem, several laboratories
Mcl1 Noxa PPI = Mcl-1/Noxa interaction inhibition; inhibition, % at 21.7 µM; AID 1022; 220,000 tested, 1.5% active; TR-FRET Mcl-1/Noxa peptide binding, 2 h;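 active = compounds that cut the protein-peptide binding signal by more than 50% relative to plate controls in a single-dose test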;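 note: His-tagged Mcl-1 with rhodamine Noxa BH3 peptide and terbium anti-His antibody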
Target sequence (Q07820 whole entry, looked up): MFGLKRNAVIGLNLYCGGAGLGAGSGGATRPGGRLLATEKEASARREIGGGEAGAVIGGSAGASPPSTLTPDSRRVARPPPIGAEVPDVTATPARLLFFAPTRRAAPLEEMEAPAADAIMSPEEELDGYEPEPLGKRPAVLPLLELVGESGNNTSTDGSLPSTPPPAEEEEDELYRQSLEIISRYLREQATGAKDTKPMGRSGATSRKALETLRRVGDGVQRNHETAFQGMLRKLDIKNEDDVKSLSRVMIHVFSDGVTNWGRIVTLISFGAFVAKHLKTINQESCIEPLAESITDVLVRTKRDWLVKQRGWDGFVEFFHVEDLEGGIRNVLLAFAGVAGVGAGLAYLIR
Mcl-1 Bim block = inhibitors of Bim-Mcl-1 interaction, human; Bead-based flow cytometry, Bim peptide-Mcl-1 binding; 190,000 tested, 0.1% active; inhibition, % at 10 µM; in the data active = inhibition above about 40%
MCL1 BIM primary = inhibitors of human MCL1 binding to BIM-BH3 peptide. GST-MCL1 / FITC-Bim-BH3 fluorescence polarization. inhibition, % at 10.9 µM. 320,000 tested, 0.68% active;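 active = inhibition above the mean inhibition of all tested compounds plus 3 SD, set per campaign, cut at about 40% in these data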;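 note: higher means more loss of mP so more displacement of Bim peptide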
Mcl1 Bid PPI = Mcl-1/Bid interaction inhibition; AID 1021; TR-FRET Mcl-1/Bid-Dy647 peptide binding, 1536-well; inhibition, % at 21.7 µM; 220,000 tested, 0.97% active;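 active = compounds that cut the binding signal by more than half at the single screening dose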;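 note: His-tagged Mcl-1 with europium anti-His antibody binding Bid BH3 peptide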
zVAD death inh = blocks zVAD induced death of L929 cells. L929 zVAD necroptosis rescue, ATP luminescence, 24 h; with zVAD 60 µM. viability rescue, % at 10 µM. 220,000 tested, 0.38% active;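 active = activation, scaled between plate controls, above about 75%, limit read from the data; inactive = activation under that limit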
TNF necrop inh = inhibitors of TNF-alpha induced necroptosis in Jurkat FADD-/- cells; Jurkat FADD-/- TNF necroptosis rescue, ATP luminescence, 24 h; 0 = TNF only, 100 = no-TNF cells; activation (protection from cell death), % at 10 µM; 220,000 tested, 0.068% active;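 active = activation, meaning protection from cell death, of at least 50% relative to plate controls; inactive = activation below 50%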;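 note: necroptosis triggered by 40 ng/mL TNF-alpha added together with compound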
A number is an active result; – = inactive; · = no result given. Only some compounds are listed: those with a hit (about 2.4% of all), similar ones and a draw of the others.

SMILES | Mcl1 Noxa PPI | Mcl-1 Bim block | MCL1 BIM primary | Mcl1 Bid PPI | zVAD death inh | TNF necrop inh
O/C(=C\c1nc2ccccc2[nH]1)c1cccs1 | · | · | – | · | · | ·
Cc1c(-c2ccc(OCc3ccccc3)cc2)nc2ccccc2c1C(=O)O | · | · | – | · | · | ·
C/C=C\C(=O)Nc1cccc(C2=NOC3(C2)C[C@@H](C(N)=O)N(C(=O)c2ccccc2)C3)c1 (stereo not given in full) | – | · | – | – | – | –
O=C1c2ccccc2-c2onc3ccc(N4CCCC4)c1c23 | – | – | · | – | – | –
Cc1cccc(N/N=C/c2ccc(O)c(O)c2O)c1 | 53 | · | – | – | – | –
Nc1ccccc1N=Nc1ccccc1N | · | · | 47 | · | · | ·
C=CCOc1ccc(Br)cc1/C=C1/SC(=Nc2ccc(C(=O)O)cc2)NC1=O | 55 | – | · | – | – | –
O=C(O)CCn1cc(/C=C\C(=O)c2ccc(Cl)cc2)c(-c2cccc(Br)c2)n1 | – | – | – | 58.3 | – | –
CS(=O)(=O)NCc1ccc(C(=O)NCCOc2ccccc2)cc1 | – | – | – | 91 | – | –
Cc1ccc(NC(=O)CCc2nnc3ccc(N4CCC(C)CC4)nn23)nc1 | · | · | – | · | · | ·
CCOC(=O)c1cc(-c2nnc(-c3ccc(Cl)cc3)o2)c(C)nc1C | – | 40 | – | – | – | –
CC(=O)OCCNc1cc(Sc2nc3ccccc3[nH]2)c2nonc2c1[N+](=O)[O-] | 61 | – | – | – | – | –
CCC(CC)C(=O)Nc1cccc(C(=O)Nc2ccc(S(N)(=O)=O)cc2)c1 | – | – | – | – | – | –
COc1ccc(Nc2nc(-c3cccc([N+](=O)[O-])c3)nc3ccccc23)c(OC)c1 | – | – | – | – | – | –
COCCN(C(=O)COC(=O)c1cc2c(s1)CCCC2)c1c(N)n(Cc2ccccc2)c(=O)[nH]c1=O | · | · | – | · | · | ·
CCOc1ccc(CNC(=S)N/N=C\c2ccc([N+](=O)[O-])cc2)cc1 | 54 | – | – | – | – | –
CC1(C)CC(=O)CC(=NCC(=O)O)C1 | 66 | – | – | – | – | –
CC(C)C(NC(=O)CCNC(=O)c1ccccc1Cl)c1nc2ccccc2[nH]1 (stereo not given) | · | · | – | · | · | ·
O=[N+]([O-])c1ccccc1N/N=C\c1ccccc1Cl | – | – | – | – | – | –
CN(C)c1ccc(/C=C/c2nc3ccccc3s2)cc1 | – | – | – | – | – | –
Cc1ccc(S(=O)(=O)Nc2ccccc2C(=O)OC(C)C(=O)Nc2ccc3ccccc3c2)cc1[N+](=O)[O-] (stereo not given) | – | – | – | – | – | –
CC(C)n1c(SCC(=O)Nc2nncs2)nnc1C1CC1 | · | · | – | · | · | ·
O=C(COC(=O)Cc1cccc(C(F)(F)F)c1)Nc1ccc2[nH]c(=O)[nH]c2c1 | · | · | – | · | · | ·
CCOC(=O)c1c2ccc(OCC(=O)N/N=C/c3ccc(C)cc3)cc2n2ccccc12 | – | – | – | 72.6 | – | –
CNC(=O)NC(=O)CN1C(=O)NC2(CCOc3ccccc32)C1=O (stereo not given) | · | · | – | · | · | ·
SMILES | Mcl1 Noxa PPI | Mcl-1 Bim block | MCL1 BIM primary | Mcl1 Bid PPI | zVAD death inh | TNF necrop inh
Cc1ccc2[nH]c3c(NCc4ccco4)ncnc3c2c1 | 55 | – | – | – | – | –
O=C1NNC(c2ccccc2)=N/C1=C\c1ccccc1Cl | – | · | · | – | – | –
CN(C)CCCOc1cccc(Oc2ccccc2)c1 | – | – | – | 52 | · | –
COCCCNc1nc2c(-c3ccc(Cl)cc3)nnn2c2ccccc12 | – | – | – | – | · | –
Cc1csc2nc(CSc3nc4ccccc4o3)cn12 | 51.1 | – | – | – | – | –
CN1CCN(CC(=O)c2ccccc2F)CC1 | · | · | – | · | · | ·
Nc1c2c(nc3ccc(Br)cc13)N(Cc1ccccc1)CC2 | 84 | – | – | – | – | –
COc1cccc(C(=O)Nc2ccc3nc(N4CCN(c5ncccn5)CC4)cc(C)c3c2)c1OC | 73.7 | – | – | 82.8 | – | –
O=C(NNC(=O)c1sc2ccccc2c1Cl)Nc1ccc(Cl)cc1 | – | – | – | – | – | –
CCN(CC)S(=O)(=O)c1ccc(C(=O)Oc2coc(CSc3nc(C)cc(C)n3)cc2=O)cc1 | 70 | – | – | – | – | –
O=[N+]([O-])c1cccc(N/N=C/c2cccc(O)c2O)c1 | 67 | – | – | – | – | –
